Measured values as given in PubChem BioAssay.
Calls of active or inactive are those of the source.

test: CREB reporter modulators under forskolin, primary screen, cell-based, PC12, CRE-LacZ reporter, forskolin-stimulated (AID 1146); settings: luminescence, 4.5 h, higher = more signal, called active from +8 up or from −8 down;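 further: PC12 cells with 6xCRE LacZ reporter stimulated by forskolin 10 µM; beta-galactosidase reporter signal reflecting CREB driven transcription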

z-score, active:
CC(=O)O[C@H]1C2=CO[C@H](C)[C@H]3[C@H]4C5=C([C@H](O)[C@H]6O[C@H]6C5=O)[C@H](OC4C)[C@@]23C(=O)[C@@H]2O[C@@H]21 (some centres not stated) 16.6

z-score, inactive:
CO[C@H]1COC(=O)[C@@H](Cc2ccccc2)NC(=O)[C@@H](C)COC(=O)CCC[C@@H]1C -0.596
CCOC(=O)[C@H](CC(C)C)NC(=O)CCC1CC(OC(=O)NCCc2ccc(F)cc2)CC2(CCCC(COC(=O)NCCc3ccccc3OC)O2)O1 (some centres not stated) 0.135
CCc1cc2c(nc1CC)CCN(CCC(C)=NO[C@H](C)c1cn([C@H](CO)Cc3ccccc3)nn1)C2 0.406
CO[C@H]1COC(=O)CC=C[C@@H](C)[C@H](NS(=O)(=O)c2ccc(C)cc2)COC(=O)CCC[C@@H]1C -0.198
C=Cc1ccc([C@H]2N[C@H](C(=O)O)CC[C@@H]2C)cc1 0.179
CO[C@H]1COC(=O)[C@@H](C)COC(=O)[C@H](COCc2ccccc2)NC(=O)CC=C[C@H]1C -0.985
CCOC(=O)[C@H](CC(C)C)NC(=O)CCC1CC(OC(=O)NCc2cccc3ccccc23)CC2(CCCC(COC(=O)NCCC(C)C)O2)O1 (some centres not stated) -0.535
CO[C@H]1COC(=O)CC=C[C@@H](C)[C@H](OC)COC(=O)[C@@H]2CCCN2C(=O)CC=C[C@@H]1C -0.759
O=C1[C@H]2[C@H]3[C@H](O)[C@H](O)CC(=NOCc4ccccc4)[C@H]3CC[C@H]2C(=O)N1Cc1ccc2c(c1)OCO2 -0.915
Cc1ccc(S(=O)(=O)NC(CCc2ccccc2)CC(=O)C(C)(C)C)cc1 (configuration not stated) -0.37
O=C1C=C[C@@H](O)[C@@H]2[C@@H]3C(=O)N(C[C@@H]4CCCO4)C(=O)[C@@H]3CC[C@@H]12 -0.593
CC(C)=CCCC(C)=CCON=C1C[C@@H](O)[C@@H](O)[C@@H]2[C@@H]3C(=O)N(Cc4ccccc4)C(=O)[C@@H]3CC[C@@H]12 -0.0093
CCOC(=O)[C@H](CC(C)C)NC(=O)CCC1CC(OC(=O)NCCc2ccc(F)cc2)CC2(CCCC(COC(=O)NCCc3ccc(Cl)cc3)O2)O1 (some centres not stated) 0.214
CC(=O)Nc1ccc([C@@H]2N[C@H](C(=O)O)CC[C@H]2C)cc1 -1.21
CCOC(=O)NN=C1C[C@@H](O)[C@@H](O)[C@@H]2[C@@H]3C(=O)N(c4cccc(Oc5ccccc5)c4)C(=O)[C@@H]3CC[C@H]12 0.583
Cc1ccc(S(=O)(=O)N[C@H]2COC(=O)CC=C[C@H](C)[C@@H](NS(=O)(=O)c3ccc(C)cc3)COC(=O)CC=C[C@@H]2C)cc1 0.556
CC1O[C@H]2C3=C(C(=O)[C@@H]4O[C@@H]4[C@H]3O)[C@@H]1C1[C@@H](C)OC=C3[C@H](O)C4O[C@@H]4C(=NOCc4ccccc4)[C@]312 (some centres not stated) 6.5
C[C@@H](c1ccccc1)N1C(=O)[C@H]2[C@H]3[C@H](O)[C@H](O)CC(=NO[C@@H]4O[C@H](CO)[C@@H](O)[C@H](O)[C@H]4O)[C@@H]3CC[C@H]2C1=O 0.331
CON=C(C)CCC(=O)OC[C@H]1O[C@H](c2ccccc2)C=C[C@@H]1Oc1ccc(OC)cc1 -0.0322
COC(=O)[C@H](C)NC(=O)CCC1CC(OC(=O)NCc2ccc3c(c2)OCO3)CC2(CCCC(COC(=O)NCC(c3ccccc3)c3ccccc3)O2)O1 (some centres not stated) 1.96
COC(=O)[C@H](C)NC(=O)CCC1CC(OC(=O)NCCc2ccc(F)cc2)CC2(CCCC(COC(=O)NCCC(C)C)O2)O1 (some centres not stated) 0.283
O=C1[C@H]2[C@H]3[C@H](O)[C@H](O)CC(=NOCc4ccccc4)[C@@H]3CC[C@H]2C(=O)N1c1ccc(F)cc1F -0.445
CC(C)=CCCC(C)=CCON=C1C[C@@H](O)[C@@H](O)[C@@H]2[C@@H]3C(=O)N(C4CCCCC4)C(=O)[C@@H]3CC[C@@H]12 0.13
CC(C)CON=C1C[C@@H](O)[C@@H](O)[C@@H]2[C@@H]3C(=O)N(Cc4ccc5c(c4)OCO5)C(=O)[C@@H]3CC[C@H]12 0.201
CCOC(=O)[C@H](Cc1ccccc1)NC(=O)CCC1CC(OC(=O)NCc2ccc3c(c2)OCO3)CC2(CCCC(COC(=O)NCCc3ccccc3OC)O2)O1 (some centres not stated) 0.109
Cc1cc2c(c(=O)o1)[C@@H](O)[C@H]1O[C@H]1C2=O 0.0917
